# Among all 340,000 compounds or so, about 6,400 (1.9%) were called active. Another 4% or so got no clear call; they are omitted. For the sample, actives were picked, then their nearest neighbours and some compounds at random. A number with no mark means an inactive call. Calls come from the whole dose curve; as a rule, active = well fitted falling curve with a large enough effect; inconclusive = small, poorly fitted or top-dose-only effect; inactive = no such curve, though single readings can be large or run the other way.
# Target: ATP-dependent Clp protease proteolytic subunit (Bacillus subtilis (strain 168)) (UniProt P80244)
# Experiment: qHTS Assay for Activators of ClpP; note: the source files actives as falling curves though it sought activators and does not explain the sign; nearly all actives have a fitted effect of over 65% in size
# Conditions: purified B. subtilis ClpP, FRET peptide cleavage, 20 min; series mostly up to 57.5 µM; activity change, negative = active: at the top concentration
# Procedure, shortened: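 FRET quenching reversal measured ClpP activation: 10 microg/mL B. subtilis ClpP at pH 8 with the FRET-FV decapeptide, read at 430 nm after 320 nm excitation. The 20-min minus 0-min signal was scaled between DMSO/no-enzyme wells and ADEP (5.8 microM final).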
# Potency is the fitted concentration of half-maximal effect.
SMILES,"activity change, negative = active",Potency
Cc1ccc(-n2nc(C)c(/C=N/NC(=O)c3cccs3)c2Cl)cc1,5.26%,
Cc1ccc(C)n1-c1nnc(N2CCC(C(=O)NCc3ccc(F)cc3)CC2)s1,10.4%,
COc1ccc(-c2nc3cc(C)ccn3c2NC2CCCCC2)cc1SC1CCCCC1,3.39%,
COc1ccc(CCNC(=O)COc2cc(C)cc3oc(=O)c(C)c(C)c23)cc1OC,-6.73%,
O=C(OC1CCOC1=O)c1ccc(-c2nc3ccccc3s2)s1 (centres undefined),,17.8 µM (active)
CC1Cc2[nH][nH]c(=O)c2C(C2CC2)O1 (centres undefined),0.813%,
Cc1ccc(Cn2c(C)c3cnn(CC(=O)NCCN4CCOCC4)c(=O)c3c2C)cc1,-20.6%,
COc1cccc(NC(=O)CN2CCN(c3nc(-c4cccc(OC)c4)cs3)CC2)c1,,17.8 µM (active)
COc1ccc(C2CC(c3cccs3)=NN2C(=O)COC(=O)c2cc3ccccc3cc2O)cc1OC (centres undefined),-1.29%,
Cc1cccc(N2CCN(C(=O)c3cnn4c(C(F)F)cc(-c5ccccc5)nc34)CC2)c1C,-7.22%,
Cc1cc(C(F)(F)F)nn1-c1nc(-c2ccco2)cc(C(F)(F)F)n1,,35.5 µM (active)
O=C(NCCCN1CCOCC1)c1cc(-c2ccccc2F)no1,2.03%,
O=C(Cc1c(O)c2ccccc2[nH]c1=O)NCc1ccccc1,,20 µM (active)
CCOC(=O)c1sc(C)c2c1NC(C)(c1cccc3ccccc13)NC2=O (centres undefined),,28.2 µM (active)
CC(C)C1Cc2[nH][nH]c(=O)c2C(c2ccc(Cl)cc2)O1 (centres undefined),-0.878%,
COc1cc2c(cc1NC(=O)CN1CCN(S(=O)(=O)c3ccc(F)cc3)CC1)oc1ccccc12,,11.2 µM (active)
CCOc1ccc(CCN2C(=S)N([C@@H](CC(C)C)CN3CCC[C@@H]3CN3C(=S)NC[C@@H]3Cc3ccc(O)cc3)C[C@@H]2CC(C)C)cc1,-1.86%,
CCCCN(CCCNC(=O)c1cc(Nc2ccccc2OC)nc2ccccc12)c1ccccc1,,17.8 µM (active)
CCOc1ccc2[nH]c(=O)c(C(c3nnnn3CCOC)N3CCOCC3)cc2c1 (centres undefined),,15.8 µM (active)
C=C1C=C(C)n2ncc(C(=O)Nc3ccccc3O)c2N1,-5.9%,
Cn1c(=NC(=O)c2cnccn2)sc2ccccc21,-0.632%,
CCCCc1c(-c2ccc(Cl)cc2)ncn1CCc1ccccc1OC,-1.38%,
Cc1ccc(S(=O)(=O)NNC(=O)Nc2cccc3ccccc23)cc1,,14.1 µM (active)
Cc1ccc(F)c(S(=O)(=O)NC(=O)C2(C)CCN2C(=O)CCc2cccs2)c1 (centres undefined),-0.445%,
CCNC(=O)N1CCN(S(=O)(=O)c2ccc3c(c2)OCCCO3)CC1,-0.0478%,

SMILES,"activity change, negative = active",Potency
Cn1c(NN)nc2sc3c(c2c1=O)CCC3,,11.2 µM (active)
COCCNc1ncnc2c1nc1n2CCCC1,,inactive
COc1ccc(CNC(=O)c2ccc3c(O)c(S(=O)(=O)c4ccccc4)c(=O)[nH]c3c2)cc1,-27%,
COC(=O)[C@@]12C[C@@H](CC(=O)NCCCCc3ccccc3)C(=O)N(CCc3ccc(OC)c(OC)c3)C1=CCC(C)(C)C2,-3.69%,
COc1ccc2oc(=O)c(C(=O)N3CCN(c4ccccc4F)CC3)cc2c1,0.738%,
CCOc1ccc2[nH]c(=S)sc2c1,0.413%,
CN1OC[C@@H]2CN[C@H](c3ccc(-c4ccccc4)cc3)C[C@@H]21,-2.05%,
C(=Nc1ccc(/C=C/c2ccnc3ccccc23)cc1)c1cc2c3c(c1)CCCN3CCC2,-19.7%,
CCc1ccc([C@@H]2CC(=O)[C@@H]3CN(S(=O)(=O)c4ccc(C)cc4)[C@H](c4ccc(Cl)cc4)C[C@@H]3N2S(=O)(=O)c2ccc(C)cc2)cc1,-0.494%,
COc1ccc(-c2cn[nH]c2-c2ccc(OC)cc2)cc1,-8.81%,
O=C(c1ccc(C(F)(F)F)cc1)N1CCC(=O)N([C@H](COCc2ccccc2)Cc2ccccc2)CC1,1.19%,
Cc1cc(Nc2ccc(C)c(C)c2)n2ncnc2n1,0.336%,
O=S1(=O)CC(N2CCN(Cc3ccccc3F)CC2)CN1Cc1cn(Cc2ccccc2)nn1 (centres undefined),0.896%,
Cc1cccc(C)c1Cn1c(C)c(C(=O)NCc2cccc(Cl)c2)sc1=O,-3.46%,
CCc1nc2ccc(C(=O)Nc3cc(-c4ccccc4)ccc3OC)cn2c1N(CC)CC(=O)N(C)C,4.3%,
Cc1cc(C)c2cc(C#N)c(N3CCNCC3)nc2c1,-26%,
Cc1cc([N+](=O)[O-])ccc1NC(=O)C1CCCO1 (centres undefined),-13.9%,
COc1ccc2c(c1)c1ncn(Cc3ccccn3)c(=O)c1n2C,4.35%,
O=C1/C(=C/c2ccc3c(c2)OCO3)CCC/C1=C\c1ccc2c(c1)OCO2,,28.2 µM (active)
Cc1ccc(C2=N/C(=C\c3ccc(OS(=O)(=O)c4ccc(C)cc4)cc3)C(=O)O2)cc1,-15.4%,
O=C(CCN1C(=O)c2ccccc2C1=O)NCCN1CCOCC1,-4.16%,
CCOC(=O)C1C(C)C(C(C)(C)C)N(S(=O)(=O)c2ccc(C)cc2)C1c1ccccc1 (centres undefined),0.713%,
CCOC(=O)[C@]12CCCC=C1N(CCC1=CCCCC1)C(=O)[C@H](CC(=O)N1CCOCC1)C2,-2.91%,
CCN(CCCNC(=O)c1cc2cc3cc(OC)ccc3nc2s1)c1ccccc1,-0.725%,
Cc1nc2cccnc2nc1C,0.763%,

SMILES,"activity change, negative = active",Potency
O=C(Cc1cccc2ccccc12)Nc1ccc2oc(-c3ccccc3)nc2c1,,20 µM (active)
COc1ccccc1CNC(=O)c1cc(-c2cc(Cl)ccc2C)n[nH]1,-0.552%,
CCCNC(=O)C1(C)CCCN(C(=O)c2oc3ccccc3c2C)C1 (centres undefined),-8.56%,
COc1ccc(NC(=O)CSc2nc3ccccc3[nH]2)cc1,-0.614%,
CCOc1ccc(CCNC(=O)Cn2nc(CC)n3c(cc4sc(CC)cc43)c2=O)cc1OCC,-1.22%,
O=C(NCc1ccco1)c1cnn2c(C(F)(F)F)cc(-c3ccco3)nc12,-13.7%,
COc1ccc(CC(N)c2csc(NC(=O)NC(c3ccccc3)c3ccccc3)n2)cc1 (centres undefined),-2.62%,
Cc1ccc(-c2nc3ccc(Br)cn3c2Cc2ccccc2C(F)(F)F)cc1,-24.2%,
COc1ccc2nc(SCc3ccccc3)nc(C)c2c1,0.798%,
O=C(OCC(=O)N1CCN(C(=O)c2ccco2)CC1)c1cccc(O)c1,-2.53%,
O=C(NCc1ccc(F)cc1)c1cc(C2CCCCN2C(=O)C2CCCCC2)on1 (centres undefined),0.616%,
CCOC(=O)N1CCN(C(=O)c2ccc3nc4cc(Cl)ccc4c(=O)n3c2)CC1,,3.55 µM (active)
O=C1c2ccccc2C(=O)N1c1cccc2ccccc12,,7.94 µM (active)
Cc1ccc(S(=O)(=O)N2CC3C(=O)C[C@@H](c4ccccc4Cl)N(S(=O)(=O)c4ccc(C)cc4)C3CC2c2ccccc2)cc1 (some centres undefined),0.552%,
CCOC(=O)C1(C(F)(F)F)N=C(N(C)C)OC(N(C)C)=N1,,15.8 µM (active)
O=C(c1cncc(Br)c1)N1CCN(c2ccc([N+](=O)[O-])cc2)CC1,,28.2 µM (active)
Cc1cccc(NC(=S)Nc2ccc3cn[nH]c3c2)c1,,22.4 µM (active)
COCCNc1nc(Nc2ccccc2Cl)c2sc(-c3ccccc3)cc2n1,4.75%,
Cc1ccc(C(O)c2ncc(-c3ccccc3F)[nH]2)cc1F (centres undefined),0.929%,
COc1ccc(Cn2c(=O)[nH]c3cc(C(=O)N4CCN(C(=O)c5ccco5)CC4)ccc3c2=O)cc1,-8.08%,
COc1ccc(C(=O)NNS(=O)(=O)c2ccc(C)cc2)cc1,-7.98%,
COC(=O)Cc1ccc(NC(=S)NCc2ccccc2)cc1,-1.76%,
C(=Nc1ccc(/C=C/c2ccnc3ccccc23)cc1)Nc1ccc(/C=C/c2ccnc3ccccc23)cc1,-6.68%,
O=C(COC(=O)c1cc(S(=O)(=O)N2CCOCC2)ccc1Cl)NCCc1ccccc1,0.437%,
Nc1nc(CSc2nnnn2-c2ccccc2)nc(Nc2ccccc2)n1,-2.32%,

SMILES,"activity change, negative = active",Potency
O=C(NCc1cccnc1)c1ccc2nc([C@@H]3O[C@H](CO)[C@H](O)[C@H](O)[C@H]3O)[nH]c2c1,-4.1%,
COc1ccc(Cl)cc1NC(=O)CNc1ccccc1F,1.27%,
N#Cc1c(N)n(CCOC(=O)c2ccc(Cl)cc2)c2nc3ccccc3nc12,,28.2 µM (active)
N#Cc1ccc[n+](CC(=O)c2ccc(F)cc2)c1,0.138%,
Oc1ccc(-c2[nH]ncc2-c2nc3ccccc3s2)c(O)c1,-25.2%,
Cc1ccc(-c2nc3c(Cl)cc(C(F)(F)F)cn3c2Cc2cccc(Cl)c2)cc1,-12.4%,
CCCCn1c(N)c(N(CCC(C)C)C(=O)c2ccc(COc3ccccc3)o2)c(=O)[nH]c1=O,-5.35%,
Nc1ncnc2c1ncn2[C@@H]1O[C@H](C(=O)N2CCSC2)[C@@H](O)[C@H]1O,0.957%,
Nc1nc2c(Br)ccc(Br)c2cc1C(=O)NCCc1ccccc1,0.0907%,
COc1ccc2nc(C)cc(Nc3cccc(C(=O)O)c3)c2c1,1.33%,
CCc1cccc(CC)c1NC(=S)Nc1ccc2cn[nH]c2c1,-18.4%,
CNCCCOc1cc2nc(N3CCCN(C)CC3)nc(NC3CCN(C)CC3)c2cc1OC,4.09%,
CC(C)(C)c1ccc(C(=O)C[N+]2(C)CCCc3ccccc32)cc1 (centres undefined),0.0913%,
CN1OC[C@@H]2CN(C(=O)c3ccc(-c4ccccc4)cc3)[C@H](c3ccc(-c4cccc(F)c4)cc3)C[C@@H]21,-1.14%,
O=C(N/N=C\c1ccc(Br)cc1)c1ccc(Cn2cccn2)o1,,25.1 µM (active)
COc1ccc(S(=O)(=O)N2CCCCC2c2cc(C(=O)NCc3ccc(F)cc3)no2)cc1 (centres undefined),0.0963%,
COc1ccc(NC(=O)C2Cc3c(-c4ccc5c(c4)OCO5)ccnc3O2)cn1 (centres undefined),5.38%,
COc1ccc(N2C(=O)c3cccc4cccc(c34)C2=O)nn1,,15.8 µM (active)
CN(CCc1ccccn1)S(=O)(=O)c1ccc2c3c(cccc13)C(=O)N2,,25.1 µM (active)
CN(C)S(=O)(=O)c1cccc(NC(=O)COC(=O)C2(c3ccccc3F)CCCC2)c1,0.268%,
Cc1nc(N=C(N)N)nc2c(C)cccc12,0.0945%,
CCOc1cc(-c2cc(-c3ccc(OC)cc3)nc(N)c2C#N)ccc1O,43.2%,
O=C1c2cccc3cccc(c23)N1CN1CCN(c2ccccn2)CC1,10.9%,
Cc1cccc(CN2CCN(C3CN(Cc4ccccc4)S(=O)(=O)C3)CC2)c1 (centres undefined),1.14%,
